The panel holds about 83,000 compounds, 20% with a hit somewhere; the sample as a whole holds those more often.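 Method: cells in 96-well plates; compound added at one concentration; 48 h incubation; percent growth measured; values under 10 scored active.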 A number with no mark means an inactive call. Active and inactive are the calls of the source.
Legend:
Assay in all cases: NCI-60 one-dose screen, 48 h (100 = growth as untreated, 0 = no growth, -100 = all killed)
SK-MEL-2 melanoma = conditions: 10 µM
EKVX NSCLC = conditions: 10 µM
SN12C renal = conditions: 10 µM
UO-31 renal = conditions: 10 µM
TK-10 renal = conditions: 10 µM unless noted
ACHN renal = conditions: 10 µM
CAKI-1 renal = conditions: 10 µM
A498 renal = conditions: 10 µM
CCRF-CEM leukemia = conditions: 10 µM
MOLT-4 leukemia = conditions: 10 µM

SMILES	growth (SK-MEL-2 melanoma)	growth (EKVX NSCLC)	growth (SN12C renal)	growth (UO-31 renal)	growth (TK-10 renal)	growth (ACHN renal)	growth (CAKI-1 renal)	growth (A498 renal)	growth (CCRF-CEM leukemia)	growth (MOLT-4 leukemia)
COc1cc2cc(OC(C)=O)c3cc4c(cc3c2c(OC)c1OC)OCO4	109%	95%	101%	89%	101%	101%	99%	92.5%	2.13% (active)	96.6%
CCS(=O)(=O)c1cc(=O)[nH]c(=O)[nH]1	101%	91.4%	101%	90.1%	102%	96.8%	88.4%	121%	110%	128%
CCCCOC(OCCCC)c1ccccc1	108%	110%	101%	98.4%	107%	109%	96.3%	84.7%	105%	106%
CCCCC(CC)COC(C)=O (configuration not stated)	106%	101%	101%	88.3%	102%	106%	96.9%	86.3%	108%	105%
O=C1N(C[P+](c2ccccc2)(c2ccccc2)c2ccccc2)CCCN1C[P+](c1ccccc1)(c1ccccc1)c1ccccc1	122%	97%	97.3%	87.1%	106%	97.1%	89.4%	85.5%	107%	97.7%
CC(C)COC(=O)COC(=O)OCCOCCOC(=O)OCC(=O)OCC(C)C	94.2%	119%	97.9%	89.8%	91.9%	95.7%	116%	99.9%	106%	–
O=C(CC(=O)c1ccccc1O)c1ccccc1	131%	76.8%	85.7%	87.3%	87.8%	99%	92.2%	98.6%	–	–
CCC/C=C(/C(C)=O)C(=O)OCC	132%	168%	101%	101%	139%	103%	128%	132%	143%	135%
O=C1c2ccccc2C(=O)N1OCc1ccccc1	96.7%	98.7%	110%	79.1%	133%	101%	95.2%	134%	97.3%	93.7%
CCOC(=O)c1[nH]c(C)c(C(=O)O)c1C	124%	105%	99.5%	84.7%	104%	102%	97.3%	102%	89.6%	91.9%
O=S(=O)(O)c1ccc(Cl)c(Cl)c1	103%	91.4%	97.9%	79.4%	100%	97.3%	84.8%	99.4%	103%	109%
NC(=O)c1ccc(N=C(N)N=C(N)N)cc1	121%	73.5%	110%	78.5%	77.5%	112%	93.4%	106%	99.6%	103%
CCOC(=O)c1[nH]c(C)c(C(C)=O)c1C	122%	100%	90.8%	79.3%	98.4%	97%	87.3%	91%	91.6%	59.1%
CCC(C)(O)c1ccc(C)cc1 (configuration not stated)	98%	109%	102%	91.4%	99.6%	108%	104%	96.9%	99.3%	95.6%
COC(=O)c1ccccc1Br	114%	81.4%	92.4%	96.4%	103%	105%	102%	104%	109%	94.6%
O=C1C=CC2=C3c4cc(O)c(O)cc4CC3(O)COC2=C1O (configuration not stated)	87.3%	101%	104%	86.6%	101%	111%	111%	99.1%	104%	103%
C1CNC(C2=NCCN2)=N1	116%	103%	102%	90.2%	103%	109%	99.2%	108%	109%	96.4%
CC(=O)OC1CC2C(C)(C)OC3CC(=O)OCC32C2CCC3(C)C(=CCC3c3ccoc3)C12C (configuration not stated)	99.5%	102%	105%	86.9%	107%	101%	98.7%	110%	101%	90.8%
CC(=O)c1cc2c(cc1F)C(C)(C)CCC2(C)C	104%	111%	98.5%	80%	109%	91.9%	112%	92.6%	120%	89.1%
Cc1cc(OCCO)cc(C)c1Cl	117%	142%	98.9%	109%	123%	116%	115%	102%	96.3%	100%
Brc1cnc2ccccc2c1	100%	103%	98.4%	78.2%	102%	98.2%	97.7%	99%	108%	101%
Cc1cc2nc(CO)[nH]c2cc1C	83%	112%	105%	85.8%	131%	105%	110%	101%	93.6%	103%
O=c1[nH]n(-c2ccccc2)c(=O)cc1Cl	104%	110%	93.3%	84.7%	102%	98.5%	121%	108%	106%	95.4%
CCOC(=O)c1ccc(Nc2sc(C(=O)c3cccc([N+](=O)[O-])c3)c(N)c2C#N)cc1	33%	62.1%	52.9%	31.1%	74.1%	41.3%	-17.8% (active)	38.4%	5.1% (active)	23.6%
CCC(O)CC(CC)CO (configuration not stated)	134%	93.7%	111%	94.6%	111%	105%	96.6%	99.2%	96.2%	102%
CC1OC(Oc2c(-c3ccc(O)c(O)c3)oc3cc(O)cc(O)c3c2=O)C(O)C(O)C1O (configuration not stated)	104%	110%	102%	92.5%	103%	113%	102%	99.5%	106%	108%
CCNc1nc2c(cnn2C)c(=O)[nH]1	103%	99.4%	103%	85.7%	104%	107%	93.9%	97.1%	93.9%	102%
COC(=O)c1cccnc1	93.2%	105%	93.2%	78.9%	96.9%	90.6%	94.8%	101%	96.2%	98.3%
NC(=S)NN=C1CCCC1	104%	65.4%	94.5%	63.2%	105%	107%	102%	85.6%	42.7%	66.1%
COc1ccc(Oc2c(I)cc(CC(NC(C)=O)C(=O)O)cc2I)cc1 (configuration not stated)	102%	67.9%	83.8%	71.7%	113%	97.6%	57.4%	79.7%	78.4%	60.9%

Reference: PubChem BioAssay (NCI)
